Measured values reported in PubChem BioAssay AID2551 (National Center for Advancing Translational Sciences (NCATS), 2010).
The whole screen tested about 310,000 compounds, of which about 17,000 (5.5%) were called active. Another 11% or so got no clear call; they are omitted. The call rests on the fitted dose curve; in most records, active means well fitted inhibition curve with a large enough effect; inconclusive means small, poorly fitted or top-dose-only effect, or effect the other way; inactive means no such curve, though single readings can be large or run the other way. This excerpt belongs to a sample that is enriched for actives.

Target: Nuclear receptor ROR-gamma (Mus musculus) (UniProt P51450)
Test: qHTS for inhibitors of ROR gamma transcriptional activity; further: nearly all actives have a fitted effect of over 60% in size
Details: Drosophila S2 Gal4-RORgamma UAS-luciferase reporter, 20 h; series mostly up to 53.6 µM; activity change, negative = inhibition: at the top concentration
Method in brief: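 Luciferase reporter read in Schneider cells carrying Gal4-RORγ (mouse) and UAS-Photinus luciferase; cells given compound 1 h before 700 uM copper sulfate induction, then incubated 20 h at ambient temperature.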
On the % scale 0 is the no-effect control and ±100 the full control effect; potency means the concentration at half of the fitted maximal effect.

Chain of Nuclear receptor ROR-gamma (Mus musculus) (P51450 whole entry, looked up): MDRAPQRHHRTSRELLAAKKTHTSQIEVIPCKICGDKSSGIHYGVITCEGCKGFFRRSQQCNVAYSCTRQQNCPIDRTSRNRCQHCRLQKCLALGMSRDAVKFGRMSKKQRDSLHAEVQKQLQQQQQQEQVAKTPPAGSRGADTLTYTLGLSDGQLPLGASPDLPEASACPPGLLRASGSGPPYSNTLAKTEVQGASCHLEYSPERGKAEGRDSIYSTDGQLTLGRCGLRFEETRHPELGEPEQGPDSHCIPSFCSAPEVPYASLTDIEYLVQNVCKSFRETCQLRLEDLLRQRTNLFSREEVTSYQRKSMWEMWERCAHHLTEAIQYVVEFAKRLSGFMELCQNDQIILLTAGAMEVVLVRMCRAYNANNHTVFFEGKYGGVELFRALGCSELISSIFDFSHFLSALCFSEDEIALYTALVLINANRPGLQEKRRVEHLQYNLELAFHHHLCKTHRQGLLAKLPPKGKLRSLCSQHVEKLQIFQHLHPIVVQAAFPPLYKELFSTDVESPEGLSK

Activity change, negative = inhibition, inactive:
COc1ccc(OC)c(C(O)c2nc3ccccc3n2C)c1 (stereo unspecified) 2.31%
O=C(Nc1ccccc1C(F)(F)F)N1CCCC1c1cccnc1 (stereo unspecified) -3.95%
COC(=O)c1ccc(N2CCOCC2)c(NC(=O)c2ccc3c(c2)OCCO3)c1 -23.4%
CC(=O)c1cccc(NC(=S)N2CCCC2)c1 -4.06%
COc1ccc(Cc2nc3ccc(C(=O)NCC4CCOCC4)cc3o2)cc1OC 42.4%
CC(=O)NCCn1c(SCC(=O)Nc2ccc(C)cc2)nc2ccccc2c1=O 8.63%
O=C(NCCCc1ccccc1)C1CCC(=O)N(CCc2ccc(Cl)cc2)C1 (stereo unspecified) 39.6%
O=C(Cc1ccc2c(c1)CCCC2)Nc1ccccc1Cl 8.31%
CCN(C(=O)Cc1c(C(=O)O)n(CC)c2ccccc12)c1ccccc1C 30.5%
O=C(NCCc1ccc(Cl)cc1)C1CCCN1C(=O)NCc1ccccc1 (stereo unspecified) 0.783%
CC1=C(C(N)=O)C(c2ccc(Br)cc2)n2ncnc2N1 (stereo unspecified) -6.5%
COc1ccc(CCNC(=O)CN2C(=O)CCSc3ccccc32)c(OC)c1 -12.6%
COc1ccccc1S(=O)(=O)c1c(C)cc(C)[nH]c1=O -1.83%
Cc1cc(-c2n[nH]c(=S)n2-c2ccc(C)c(C)c2)no1 6.4%
COc1ccccc1CNC(=O)[C@@H]1CCCN1C(=O)[C@@H]1Cc2ccccc2CN1C(=O)OC(C)(C)C 33.9%
COc1cccc(OCc2cc(C(=O)N3CCN(C(=O)c4ccco4)CC3)no2)c1 43.6%
O=C(Nn1cnc2ccccc2c1=O)c1ccccc1 12.3%
O=C(OCc1ccc([N+](=O)[O-])cc1)C1CC(=O)N(Cc2ccccc2Cl)C1 (stereo unspecified) 4.03%
O=C(CSCc1c(Cl)cccc1Cl)NN1C(=O)c2ccccc2C1=O -1.68%
Cc1ccc(NC(=S)N(CCCN2CCC(C)CC2)Cc2ccco2)cc1 -10.4%
CCN(CC)CCN(C(=O)c1ccc(S(=O)(=O)N2CCOCC2)cc1)c1nc2cc3c(cc2s1)OCCO3 22.5%
CCOC(=O)N1CCN(Cc2nc(N)nc(Nc3ccc(C)cc3)n2)CC1 -14.9%
NC(=O)c1ccccc1NC(=O)c1ccccc1F 19.9%
Cc1cc(C)cc(N(CC(=O)NC2CCCC2)C(=O)CCC(=O)Nc2cc(C)on2)c1 2.25%
Cc1nc(COc2cc3oc(=O)cc(C)c3cc2Cl)cs1 -0.324%
O=C(Nc1ccccc1C(=O)O)c1ccc(N2C(=O)C3CC=CCC3C2=O)cc1 (stereo unspecified) -11.1%
O=C(CNC(=O)Cc1ccccc1)N=Nc1c(O)[nH]c2ccc(Br)cc12 -24.9%
CCOc1ccc(/C=N/Nc2nncc(-c3ccccc3)n2)cc1OC 11.4%
O=C(Nc1cccnc1Cl)c1cc(-c2ccccc2O)on1 23.6%
CCCn1c(C(Cc2ccccc2)NC(=O)COC)nc2ccccc21 (stereo unspecified) -6.17%
O=C(CSc1nc(C2CC2)nc2ccccc12)Nc1cccc(O)c1 15.2%
O=C(NCc1cccs1)c1ccc(Br)o1 5.95%
O=C(Nc1nncs1)c1cccc(S(=O)(=O)N2CCCCC2)c1 46.3%
CCc1nc(Nc2ccc(NC(C)=O)cc2)c2oc3ccccc3c2n1 3.42%
CC1(C)Cc2ccccc2-c2nc(CN3CCOCC3)[nH]c(=O)c21 -5.08%
Cc1ccc(CNC(=O)[C@@H](NC(=O)Cc2ccccc2)C(C)C)cc1 2.05%
Cc1nn(C(C)C(=O)NCCC2=CCCCC2)c(=O)c2nn(-c3ccccc3)c(C)c12 (stereo unspecified) -18.5%
Cc1nc(NC(=O)c2ccc3c(c2)OCCO3)ccc1Br -8.45%
O=C(CN(C(=O)c1csnn1)c1cccc(Cl)c1)NC1CCCC1 0.687%
CCCCC(C(=O)OCC(=O)c1ccc(OC)cc1)N1C(=O)c2ccccc2C1=O (stereo unspecified) 28.3%
COc1ccccc1OCCNC(=O)CCNC(=O)c1ccccc1Cl 5.78%
Cc1ccc(NC(=O)C2CCCN2C(=O)OCc2ccccc2)cc1C (stereo unspecified) 3.47%
CCOC(=O)C1=C(c2ccccc2)NC(=O)NC1c1cc(OCC)c(O)c([N+](=O)[O-])c1 (stereo unspecified) 35%
N#Cc1ccccc1NC(=O)c1ccc2c(c1)OCO2 -0.235%
Cc1occc(=O)c1OCc1c(Cl)cccc1Cl -24.3%
Cc1cccnc1NC(=O)c1cccc(S(=O)(=O)N2CCN(c3ccc(F)cc3)CC2)c1 -44%
O=C(N/N=C/c1ccc(O)c2ccccc12)c1cccnc1 -14%
OCC(CO)NC1C[C@](O)(CO)[C@@H](O)[C@H](O)[C@H]1O (stereo partly specified) 4.55% [at 10 µM]
C/C(=N/NC(=O)c1ccc(Br)o1)c1ccc(C)o1 -4.16%
Cc1cccc[n+]1CC(=O)c1ccccc1 -7.06%
COC(=O)c1ccc(OC(=O)c2cnccn2)cc1 41.2%
CN(CCOc1ccc(CC2SC(=O)NC2=O)cc1)c1ccccn1 (stereo unspecified) 15.6%
O=C(c1ccc(OC2CCN(C/C=C/c3ccc(F)cc3)CC2)cc1)N1CCCCC1 -4.55%
COc1ccc(C(=O)Nc2c(N)nc(SCC(=O)Nc3ccc(C(C)=O)cc3)[nH]c2=O)cc1 -19.8%
CCNC(=S)N(CCN(CC)CC)Cc1cc2cc3c(cc2[nH]c1=O)OCCO3 9.92%
Cc1ccc(-n2ncc3c2CC(C)(C)CC3NC(=O)CCc2cnn(C)c2)cc1 (stereo unspecified) -2.94%
CC(C)[C@@H](NC(=O)OC(C)(C)C)C(=O)NCC1CCC(C(=O)N[C@@H](Cc2ccccc2)C(=O)O)CC1 (stereo partly specified) 10.4%
Cc1sc2ncn(CC(=O)NCCCC(=O)N(C)Cc3ccccc3)c(=O)c2c1C 33.8%
CC(NC(=O)C(=O)Nc1nccs1)c1ccccc1 (stereo unspecified) -16.6%
Cc1cccc(N(C(=O)Cn2nnc(-c3ccc(C)o3)n2)C(C(=O)NC2CCCC2)c2ccncc2)c1 (stereo unspecified) -41.8%
O=C(Nc1ccncc1)Nc1ccc(F)cc1 -6.05%
NC(=O)c1c(NC(=O)c2ccccc2)sc2c1CCCC2 -16.4%
COc1ccc(-c2nc(SCC(=O)N3CCCC3)n[nH]2)cc1 29.5%
COc1ccc(/C=N/Nc2cc(N3CCOCC3)nc(C)n2)c(OC)c1 21.5%
COCC1CCN(C(=O)C2CCC(=O)N(CC3CCCCC3)C2)CC1 (stereo unspecified) -17%
COc1cccc(-c2noc(C3CCCN(C(=O)c4ccc(F)cc4)C3)n2)c1 (stereo unspecified) -2.97% [at 1.91 µM]
CCC(C)C(=O)Nc1ccccc1N1CCN(c2ccc(F)cc2)CC1 (stereo unspecified) -20.4% [at 1.91 µM]
COc1ccc(NS(=O)(=O)c2ccc(NC(=S)NC(=O)CC(C)C)cc2)cc1 -31.3%
COc1ccc(CNC(=O)CN(c2ccc(OC)c(Cl)c2)S(=O)(=O)c2ccc(C)cc2)cc1 -9.62%
COc1ccccc1CN(C)C(=O)c1cc2ccccc2o1 -5.26%
c1cncc(-c2nc(N3CCNCC3)c3ccccc3n2)c1 14.8%
COc1ccc(NC2CCCN(C(=O)c3ccncc3)C2)cc1 (stereo unspecified) -21%
O=C(CN1CCN(c2ccccn2)CC1)Nc1ccc(Br)cc1 6%
CC(C)(C)c1ccc(C(=O)N2CCC(C(=O)N3CCCCC3)CC2)cc1 17.5%
COc1ccc(NS(=O)(=O)c2cccc3nsnc23)cc1Cl 20.8%
Nc1nc(-c2ccccc2)cc(-c2ccccc2)n1 -7.58%
CC(C)NC(=O)N1CCN(c2ccncc2S(=O)(=O)N2CCCCC2)CC1 8.85%
Cc1ccccc1OCC(=O)Nc1ccc(S(=O)(=O)N2CCOCC2)cc1 -1.13%
COc1cccc(CNC(=O)c2cccnc2Sc2ccc(Cl)cc2)c1 16.6%
COc1cccc(NC(=O)CN(C)C(=O)c2ccccc2CCc2ccccc2)c1 30.3%
COc1ccccc1N1CCN(S(=O)(=O)CCNC(=O)c2ccc(OC(C)C)cc2)CC1 38%
Cc1ccc(C(=O)NC2CCN(C(=O)Nc3ccc(F)cc3)CC2)cc1 3.29%
O=C(Nc1cccc(C(F)(F)F)c1)c1cnccn1 27.2%
Cc1cccc([C@@H]2[C@@H]3C(=O)N(C)C(=O)[C@@H]3[C@@H]3C(=O)Nc4ccccc4C(=O)N23)c1 -3.16%

Potency, active:
Cc1ccc(C)c(N2CCN(C(=O)CCCCCn3c(=S)[nH]c4ccc(N5CCOCC5)cc4c3=O)CC2)c1 10 µM
CC(=O)Nc1nc2ccccc2n1Cc1ccc(C)cc1 1.26 µM
O=C(O)c1cccc(S(=O)(=O)Nc2ccc(O)cc2Sc2nc3ccccc3s2)c1 10 µM
Oc1ccc(Br)cc1/C=N/Nc1ccccn1 5.62 µM
CC(C)CC[n+]1ccn(C2=C([O-])c3ccccc3C(=O)/C2=N\S(=O)(=O)c2ccccc2)c1 11.2 µM
CC(C)(C)c1nnc(N/N=C/c2ccc(O)cc2)n(N)c1=O 1.26 µM
CCC(C)NC(=O)c1c(N)n(/N=C/c2cccs2)c2nc3ccccc3nc12 (stereo unspecified) 10 µM
Cc1ccc(-c2csc(NNC(=O)c3ccccc3)n2)cc1 5.01 µM
Cc1ccc(-n2[nH]c(C)c(/C=N/N3C(=O)c4cccc5cccc(c45)C3=O)c2=O)cc1 6.31 µM
COc1ccc(-n2cc(-c3ccccc3)c3c(=S)nc[nH]c32)cc1 0.501 µM
Cc1cc(O)cc(O)c1C(=O)Cc1cnn(-c2ccccc2)c1 0.199 µM
Cc1c2c(nc3ccccc13)-c1cccc(=O)n1C2 8.91 µM
S=C(NCCc1ccccc1)NCC1CCCO1 (stereo unspecified) 12.6 µM
CCCCC1S/C(=N/N=C/c2cccs2)NC1=O (stereo unspecified) 0.112 µM
CC(=O)c1ccc(Oc2cc(C)nc(-n3nc(C)cc3C)n2)cc1 14.1 µM
Cc1cc(C)nc(-n2nc(C)cc2NC(=O)c2ccc(F)cc2F)n1 0.178 µM
C=C1C(=CC=C2CCC[C@@]3(C)[C@@H]2CC[C@H]3[C@H](C)CCCC(C)C)C[C@@H](O)C[C@@H]1O 12.6 µM
CCOC(=O)c1c(NC(=S)Nc2ccccc2C)sc2c1CCC2 3.55 µM
O=c1c2ccccc2[nH]c(=S)n1CCN1CCC(=C(c2ccc(F)cc2)c2ccc(F)cc2)CC1 11.2 µM
CC1(C)C2CC=C(/C=N/NC(=O)c3ccc(Cl)cc3)C1C2 (stereo unspecified) 12.6 µM
COCCCn1c(Cc2csc(Nc3cccc(Cl)c3)n2)nnc1SCC(=O)OC1CCCCC1 11.2 µM
CCCCN1CCNC1=S 12.6 µM
